From PubChem BioAssay (NCI)
Compounds without any hit were thinned out: in the full panel of roughly 79,000, 15% have a hit. Active and inactive are the calls of the source. No stated cut-off is given here; in the data, active means growth inhibition above about 70%; inactive means the rest.

Columns and labels:
[1] = NCI Yeast Anticancer Drug Screen. Data for the rad52 strain (AID 147);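 further: 0% = growth of vehicle-treated control cultures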; settings: S. cerevisiae rad52 mutant growth inhibition, stronger effect = higher value
In short: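 Vehicle-treated cultures served as the reference for growth inhibition of compound-exposed yeast bearing a DNA repair mutation.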

[2] = NCI Yeast Anticancer Drug Screen. Data for the wt1 strain (AID 149);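 further: 0% = growth of vehicle-treated wt1 cultures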; settings: S. cerevisiae wt1 strain (SPY 50644) growth inhibition, stronger effect = higher value
In short: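 Using yeast strain wt1, compound-induced growth inhibition was determined against vehicle-treated cultures.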

[3] = NCI Yeast Anticancer Drug Screen. Data for the rad50EPP+ strain (AID 151);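 further: 0% = growth of vehicle-treated control cultures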; settings: S. cerevisiae rad50 mutant strain, stronger effect = higher value
In short: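 In this screen, rad50EPP+ yeast were exposed to compounds. Growth inhibition was scored against vehicle-treated controls.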

[4] = NCI Yeast Anticancer Drug Screen. Data for the mgt1 strain (AID 153); settings: S. cerevisiae mgt1 mutant growth inhibition, stronger effect = higher value
In short: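 mgt1 strain exposed; growth vs vehicle control recorded as inhibition.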

[5] = NCI Yeast Anticancer Drug Screen. Data for the rad50 strain (AID 155);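 further: 0% = growth of vehicle-only cultures of the same strain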; settings: S. cerevisiae rad50 strain growth inhibition, stronger effect = higher value
In short: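 Relative growth inhibition (compound vs vehicle) was measured in yeast with a defined repair-gene alteration.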

[6] = NCI Yeast Anticancer Drug Screen. Data for the mec2-1 strain (AID 157); settings: S. cerevisiae mec2-1 strain, stronger effect = higher value
In short: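 Vehicle-treated cultures served as reference for growth inhibition of compound-exposed mec2-1 yeast.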

[7] = NCI Yeast Anticancer Drug Screen. Data for the rad14 strain (AID 159);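 further: 0% = growth of vehicle-treated control cultures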; settings: S. cerevisiae rad14 strain growth inhibition, stronger effect = higher value
In short: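 Screen for anticancer potential: a yeast strain altered in DNA damage repair is grown with compound, and reduced growth is quantified against vehicle controls.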

[8] = NCI Yeast Anticancer Drug Screen. Data for the sgs1 mgt1 strain (AID 161);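 further: 0% = growth of cultures given vehicle only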; settings: S. cerevisiae sgs1 mgt1 strain, stronger effect = higher value
In short: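 Test agents were incubated with a DNA-repair-mutant yeast strain. Growth was then read and compared against vehicle-treated controls.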

[9] = NCI Yeast Anticancer Drug Screen. Data for the CLN2oe strain (AID 163);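 further: 0% = growth of vehicle-only control cultures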; settings: S. cerevisiae CLN2oe strain, stronger effect = higher value
In short: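 Inhibition relative to vehicle-treated yeast is reported. Cells: strain with genetic alteration in cell-cycle control, grown with compound.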

[10] = NCI Yeast Anticancer Drug Screen. Data for the cln2 rad14 strain (AID 165);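 further: 0% = growth equal to vehicle treated cultures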; settings: S. cerevisiae cln2 rad14 strain, stronger effect = higher value
In short: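 Each compound was tested on cln2 rad14 yeast. Inhibition of growth was calculated against vehicle-exposed controls.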

[11] = NCI Yeast Anticancer Drug Screen. Data for the bub3 strain (AID 167); settings: S. cerevisiae bub3 mutant strain, stronger effect = higher value
In short: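 Screening used yeast with an engineered genetic alteration affecting cell cycle control. Compound-exposed cultures were compared with vehicle cultures, and reduced growth was taken as inhibition.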

[12] = NCI Yeast Anticancer Drug Screen. Data for the wt2 strain (AID 169);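 further: 0% = growth of vehicle-treated yeast cultures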; settings: S. cerevisiae wt2 strain growth inhibition, stronger effect = higher value
In short: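 Inhibition of yeast growth was determined after compound treatment, normalised to controls receiving only vehicle.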

[13] = NCI Yeast Anticancer Drug Screen. Data for the mlh1 strain (AID 171);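 further: 0% = growth of vehicle-treated control cultures of the same strain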; settings: S. cerevisiae mlh1 strain growth inhibition, stronger effect = higher value
In short: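 Vehicle-normalised growth inhibition of a repair- or checkpoint-altered yeast strain following compound treatment.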

[14] = NCI Yeast Anticancer Drug Screen. Data for the mlh1 rad18 strain (AID 175); settings: S. cerevisiae mlh1 rad18 strain growth inhibition, stronger effect = higher value
In short: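 Vehicle-treated cultures served as the reference for growth inhibition in a yeast strain carrying DNA damage repair alterations exposed to each compound.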

[15] = NCI Yeast Anticancer Drug Screen. Data for the rad18 strain (AID 177); settings: S. cerevisiae rad18 mutant growth inhibition, stronger effect = higher value
In short: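 Test articles were incubated with altered yeast defective in DNA damage repair. Results are given as inhibition of growth versus vehicle.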

[16] = at 5.0 µM (retest, dose inferred, filed as 0.5)
[17] = at 50.0 µM (retest, dose inferred, filed as 5.0)

Measured: growth inhibition

CCC[CH2][Ge]([CH2]CCC)([CH2]CCC)[O]C(=O)C(O)c1ccccc1 (stereo not drawn)
active: [1]; at 33.0 µM 88% | [1]; at 100.0 µM 98% | [2]; at 100.0 µM 99% | [4]; at 33.0 µM 93% | [4]; at 100.0 µM 99% | [5]; [16] 95% | [5]; at 33.0 µM 90% | [5]; [17] 95% | [5]; at 50.0 µM 90.2% | [5]; at 100.0 µM 97% | [6]; at 50.0 µM 90.5% | [6]; at 100.0 µM 99% | [7]; at 100.0 µM 99% | [8]; [16] 97% | [8]; [17] 97% | [8]; at 50.0 µM 89.5% | [9]; at 33.0 µM 83% | [9]; at 100.0 µM 99% | [10]; at 50.0 µM 91.2% | [11]; at 33.0 µM 88% | [11]; at 50.0 µM 88.3% | [11]; at 100.0 µM 99% | [12]; at 33.0 µM 81% | [12]; at 100.0 µM 99% | [13]; at 33.0 µM 88% | [13]; at 100.0 µM 99% | [14]; [16] 84% | [14]; [17] 84% | [14]; at 50.0 µM 89.7% | [15]; at 33.0 µM 89% | [15]; at 100.0 µM 99%
inactive: [1]; at 1.2 µM 1% | [1]; at 3.7 µM 11% | [1]; at 11.0 µM 45% | [2]; at 1.2 µM -4% | [2]; at 3.7 µM -5% | [2]; at 11.0 µM 11% | [2]; at 33.0 µM 60% | [3]; at 1.2 µM -2% | [3]; at 3.7 µM 3% | [3]; at 11.0 µM 8% | [3]; at 33.0 µM 21% | [3]; at 100.0 µM 49% | [4]; at 1.2 µM -1% | [4]; at 3.7 µM -1% | [4]; at 11.0 µM 10% | [5]; at 1.2 µM 3% | [5]; at 3.7 µM 9% | [5]; at 11.0 µM 36% | [6]; at 1.2 µM -1% | [6]; at 3.7 µM 2% | [6]; [16] 50% | [6]; at 11.0 µM 17% | [6]; at 33.0 µM 69% | [6]; [17] 50% | [7]; at 1.2 µM -3% | [7]; at 3.7 µM -7% | [7]; at 11.0 µM -1% | [7]; at 33.0 µM 68% | [9]; at 1.2 µM -3% | [9]; at 3.7 µM 5% | [9]; at 11.0 µM 17% | [10]; [16] 12% | [10]; [17] 12% | [11]; at 1.2 µM -2% | [11]; at 3.7 µM -4% | [11]; [16] 27% | [11]; at 11.0 µM 24% | [11]; [17] 27% | [12]; at 1.2 µM -2% | [12]; at 3.7 µM -2% | [12]; at 11.0 µM 16% | [13]; at 1.2 µM -1% | [13]; at 3.7 µM -2% | [13]; at 11.0 µM 14% | [15]; at 1.2 µM 10% | [15]; at 3.7 µM 7% | [15]; at 11.0 µM 55%
